# Test results taken from PubChem BioAssay AID1508600 (Functional Genomics Laboratory (NCATS/FGL), 2020).
# Out of some 53,000 sequences screened, about 3,700 (7%) were called active. The full list was thinned out, with actives kept by preference. Values without a mark were called inactive.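 How the source made its calls: active means gene knockdowns whose robust z-score for IL-1 alpha signal is at least 2 or at most -2, so actives lie on both sides; inactive means the rest.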
# Experiment: Components of the Cytosolic LPS Sensing Pathway: Gene Identification via Genome-wide siRNA Screen;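 further: robust z of the log signal after scaling to non-targeting control siRNA wells of the plate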
# Conditions: RAW264.7 macrophages, IL-1a HTRF, actives lie on both sides, screened at 100 nM (by protocol), cells primed 5 h with Pam3CSK4 first
# In short: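 IL-1a HTRF of supernatants after 24 hour LipidA transfection of Pam3CSK4-primed (5 hours) RAW264.7 cells, 48h post-siRNA transfection (100 nM). Scores: percent of plate negative-control median, then log-based robust z-score.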
row,Sequence,z-score
1,CGGUGGAAUUCGUUAGAAGTT against Ireb2,-0.183
2,GGCCAAGAAUGAUCGUUCUTT against Gabrb3,0.00587
3,GGCAAACAUCUGUAUCUAUTT against Golph3,-0.571
4,GCAGUUGAAUAUCAGACUGTT against Obox5,-0.973
5,CCACAUCUCAUGUGAAACCTT against Olfr517,-0.927
6,GCCUGAGAAGAUAGACUGATT against Pigs,0.114
7,GCAGGCUACCUCUAAUCCATT against Slc23a3,-0.241
8,CCUAUCUCCCUGUUCGAUATT against Rab36,-1.01
9,GGGUAUUUCCACUUCAUAGTT against Acsm2,1.59
10,GGAAAUCCAACUUCUUUCATT against Ebf2,2.7 (active)
11,GCUCAGUUUAUACCAAAAUTT against Api5,-2.31 (active)
12,GGUGGAAUUUUCAACUUACTT against Nkx3-1,5.36 (active)
13,CCUCUUCUUGUUUCAAGGGTT against Piezo2,0.062
14,GGCUGGAUGUAGAAAAUAUTT against Aspm,-2.1 (active)
15,GGAAGUUCGUGGAAGGCAATT against Pck1,0.188
16,GGAGCACAGAAAACACAAGTT against Ncan,3.41 (active)
17,GGCCUCGAACAGUUUAUUATT against Snx12,0.471
18,CGGAAGAACUACAAGUCGATT against Sipa1l3,2.09 (active)
19,GGUGAUGUUCUAACCCUGCTT against Trex1,-0.0124
20,GGGAAAAUUUCCUCUGACUTT against Chia1,-2.03 (active)
21,GGAGAAAGAGAAAAUCGCUTT against Csnk1g2,-0.736
22,CCACAGACAGUUAUUACUGTT against Adgre1,-1

row,Sequence,z-score
1,GGCGAACAGAGAGAGUUAGTT against 4921524J17Rik,0.677
2,GGGUUCAUUUCUCAAAAUUTT against Nol7,-0.831
3,GGUCUGAGUUUUAAACAGUTT against Gmfb,1.13
4,GGCUGUCUUAUUAAAGCUATT against A730013G03Rik,-2.19 (active)
5,GGUCGUAAGACAGUUGUCCTT against 4932438H23Rik,-0.715
6,GGCACACAAACAAUUGGUATT against Rrp36,-0.318
7,GGCUUAUUAUCAGGAAAUGTT against Plcz1,-1.32
8,GCUAUGGGUAAACUUUUUGTT against Olfr354,0.905
9,GCUGUGAAAACGCAGUUACTT against Ccser2,1.77
10,GGAUGCUAAUUCAAGUCUUTT against Slc1a7,0.292
11,CCUCUGGAUCUACGAGCUGTT against Odf4,-0.00669
12,CCCUGUCUUUCCUAGGCCATT against Mcat,-3.3 (active)
13,GGACAAAGUCACAGAGUCCTT against Slc26a5,-2.08 (active)
14,GGAUGGAUGUUUGCAUAAATT against Msx2,5.06 (active)
15,GGAAGAAGAAGGUGUAACCTT against Defb39,0.567
16,CCCAACAAUGCUGCACAUGTT against H1f8,0.157
17,CCAUUCAGUCGAUUACAUUTT against Chd9,0.204
18,GCCAAACGAACAACAAAACTT against Chrm3,-0.166
19,GGGACUCUUCACUUGAAAUTT against Ccl3,-3.8e-05
20,GGUUUCGUAUAAAUUCUCUTT against Ank,1.53
21,GGCAAUUCGAAUUUUGGUUTT against Rtraf,0.891
22,CCUUCUCCAUGUCAGAUCUTT against Col5a2,0.23

row,Sequence,z-score
1,CGAUCCCUGUCUGUUGGAUTT against Spint4,0.944
2,CGACAAAAGCCACCUUUCGTT against Tm4sf4,-2.62 (active)
3,GGAAAACCAGAAAGAAUUUTT against Crnkl1,-0.334
4,GCGUAUUCAGCUGGGAUAGTT against Marveld2,-2.42 (active)
5,GGCCUUCCAUACUACAACUTT against Zfp595,2.2 (active)
6,GGAAGAUGAACAUCAAACATT against Dglucy,0.855
7,GGAAAGUAACUAAAGGCAATT against Arl8b,0.274
8,GCUGAUGUGAAUGGCUCACTT against Gmeb2,-1.02
9,GGUGGAACAGUGGAAUUCGTT against Grhpr,2.41 (active)
10,GGAUGGAGUUCACAUUUUCTT against Utp11,0.816
11,GGUGUUAUCUGCAUCAUCATT against Cyp4f15,-1.42
12,GGGAGAUGUUGUCAGGGUCTT against Rnasel,-0.476
13,GGUCCAGUUGGAGAUGACATT against Ube2d3,-1.04
14,GGAUGUGAUUGAUAUUGAATT against Cul7,1.63
15,GCAUUACCAAAAGCAGUCUTT against Lyn,-1.46
16,GGAACGACAAUAAAGCUUATT against Ninj1,0.029
17,CCUUAGAUAUCUACUGUAATT against Trim2,1.37
18,CCUAACCACUACCUUAUACTT against H2-DMa,2.43 (active)
19,GCCCUGGAAAGGAUGUUUGTT against Hba-a1,-0.607
20,GGAGUUCAUUGUUUGGUUGTT against Nat2,0.593
21,GGAUACAGAGUAUUUCAAGTT against Rtkn,-1.01
22,CGACACACCUAGCUAAACCTT against Dgkeos,-1.98

row,Sequence,z-score
1,CAUAUUCCUUGCAUUACAATT against Taok3,0.929
2,GGAUUAGUGCAGGAAUCAATT against Rel,0.922
3,GGCAUUACAUUUCAAUGAATT against Serpinb12,-0.71
4,GCUACAAAGAGUAAAACUGTT against Zfp251,1.01
5,GCGCGACAAAUCGUAGGCUTT against Mamstr,-2.13 (active)
6,GGAAAUUCACAAACAUGGATT against Gins3,-1.76
7,GGACAUGAUCGACGACUACTT against Zfyve28,0.109
8,GGAAGGACUUAAAUGAUGCTT against Rnf187,-1.18
9,GGUAAUCCUGACUUCGUGGTT against Asb17,0.915
10,GGCACUUAAGGAAAUUGGGTT against Bloc1s1,-2.02 (active)
11,CCUCAUGGUGAUGAUAUCCTT against Taar6,-1.35
12,GGAACAUUGGUGUUACAGCTT against Atp5j,2.29 (active)
13,GGGCAUGUGAAGAUGUGCGTT against Map2k3,-0.272
14,GAUGCGGCUCCUUGGAAUUTT against Slc51b,2.38 (active)
15,GGGUAUGAUGUGAUUGCUCTT against Eif4a2,0.0435
16,GGCCACCAUUUCUGAAAUCTT against Tecr,0.714
17,GGAGUGUGUAAAGACAUAATT against Rnase2a,-0.685
18,GGUUUUUCAGUGACACAUGTT against Vmn1r192,2.26 (active)
19,GGAAUUGGAUGUGAGCAACTT against Vasn,0.586
20,GGAAUGGAUCCUGAUGAUATT against Spcs2,-0.877
21,CCAAGCGAAUGCUGGACAUTT against Cox4i1,3.44 (active)
22,GCAGAUCACCUUUUGUUUATT against Gdap2,0.767

row,Sequence,z-score
1,GCAAUGUCGCCAAACGUAATT against Ikzf1,0.457
2,GGCGGAGUAGACUUCAUAUTT against Olfr593,0.363
3,GGAAAACCAAGACCACAAATT against Hmgn5,1.39
4,GGCAAACAUGAAGAGAAGCTT against Hspb8,0.0665
5,GGCCAUAUUAAGUAUGGAGTT against Fam118a,-0.34
6,GGAGUCCUAAAGAGUUCUATT against Slc11a1,0.723
7,CCCAUGAACCUUAUUUGAATT against Ino80c,-0.268
8,CUGUAUGUUAUCUCUACACTT against Olfr1513,0.469
9,GGCACCAUCUAUUAUUUUCTT against Psmc3,-2.45 (active)
10,GCUUGUUCACCCAGUUAUGTT against Hexdc,1.15
11,GGAGGGAAGCGAGAGUUUUTT against Emilin2,2.25 (active)
12,GCACAAGACUAACAAUACGTT against Sptbn2,-1.26
13,CCCUAGUGCAGUGAUAACUTT against 1700016D06Rik,0.938
14,GGAAAGAAUCCACUUGCAUTT against Xkr5,-1.35
15,GGUAGUCUGAACACUCUAATT against Msto1,0.427
16,GGCAAUAUGUCGUAUGUAATT against Sfmbt2,-2.13 (active)
17,CCUGUCUUUAGUGGACUUUTT against Olfr1453,0.22
18,GGAGUUUCCAUCACGAAGATT against Bmp4,0.574
19,CCAUUUAUAUCAGGCAUCATT against Lrit1,-0.647
20,GGCUCUGACCAAGAAUGAUTT against Cpsf1,1.27
